Test results: PubChem BioAssay AID1159580 (chemical genetic matrix, 2015)
Values joined by “and” are separate entries in the source; they are usually repeats but may differ in a detail not shown here. Equal entries are not always repeated. About 2,000 (36%) of roughly 5,500 compounds were called active. Another 18% or so got no clear call; they are omitted. Rule as the data show it: active = normalized growth mostly below about 0.91 (no sharp cut-off); inconclusive = no clear call, values can overlap the other calls; inactive = mostly above about 0.92. This is one part of the list.

Test: chemical genetic growth profiling, strain panel (AID 1159580);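 also: tested at 20 µM; growth read once vehicle control cultures reached saturation at 30 °C; 1 = growth at the plate median or of vehicle wells; lower values mean less growth of the strain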
Conditions: S. cerevisiae deletion strains, growth OD

Measured: normalized growth

C[C@]12CCC(=O)C=C1CCC1C2C(=O)C[C@@]2(C)C1CC[C@]2(O)C(=O)CO (stereo partly drawn)
inactive: locus YAL013W, strain DEP1, hits give low values 1 | locus YAL021C, strain ccr4, hits give low values 1.01 | locus YAL026C, strain drs2, hits give low values 1 | locus YAL030W, strain snc1, hits give low values 1 | locus YBL061C, strain skt5, hits give low values 1 | locus YBR009C, strain hhf1, hits give low values 0.992 | locus YBR021W, strain FUR4, hits give low values 1 | locus YBR023C, strain chs3, hits give low values 1.01 | locus YBR171W, strain sec66, hits give low values 1.01 | locus YBR229C, strain ROT2, hits give low values 1 | locus YBR231C, strain swc5, hits give low values 0.986 | locus YBR279W, strain paf1, hits give low values 1 | locus YCL011C, strain gbp2, hits give low values 1.01 | locus YCL016C, strain dcc1, hits give low values 1 | locus YCL029C, strain bik1, hits give low values 1.01 | locus YCL061C, strain MRC1, hits give low values 0.999 | locus YCL069W, strain vba3, hits give low values 1 | locus YCR088W, strain abp1, hits give low values 1.01 | locus YDL005C, strain med2, hits give low values 0.993 | locus YDL035C, strain GPR1, hits give low values 1.02 | locus YDL040C, strain nat1, hits give low values 1 | locus YDL074C, strain BRE1, hits give low values 1.05 | locus YDL101C, strain DUN1, hits give low values 1 | locus YDL134C, strain PPH21, hits give low values 0.986 | locus YDL185W, strain tfp1, hits give low values 1.01 | locus YDL192W, strain arf1, hits give low values 1.02 | locus YDR001C, strain nth1, hits give low values 1 | locus YDR069C, strain doa4, hits give low values 0.988 | locus YDR101C, strain arx1, hits give low values 1.04 | locus YDR137W, strain rgp1, hits give low values 1.01 | locus YDR159W, strain sac3, hits give low values 0.981 | locus YDR162C, strain NBP2, hits give low values 0.984 | locus YDR195W, strain ref2 0.973 | locus YDR297W, strain sur2, hits give low values 1 | locus YDR318W, strain mcm21, hits give low values 0.986 | locus YDR334W, strain swr1, hits give low values 1.01 | locus YDR335W, strain msn5, hits give low values 1.01 | locus YDR388W, hits give low values 1.01 | locus YDR392W, strain spt3, hits give low values 0.929 | locus YDR502C, strain sam2, hits give low values 1.01 | locus YEL003W, strain gim4, hits give low values 1.01 | locus YEL037C, strain rad23, hits give low values 1.01 | locus YEL061C, strain CIN8 (second series), hits give low values 1.01 | locus YEL061C, strain CIN8, hits give low values 0.998 | locus YER015W, strain faa2, hits give low values 1 | locus YER016W, strain bim1, hits give low values 1 | locus YER110C, hits give low values 1.01 | locus YER111C, strain swi4, hits give low values 1 | locus YER155C, strain BEM2 (second series), hits give low values 1 | locus YER155C, strain BEM2, hits give low values 1 | locus YER167W, strain BCK2, hits give low values 0.994 | locus YFR010W, strain ubp6, hits give low values 1 | locus YGL078C, strain dbp3, hits give low values 1.02 | locus YGL086W, strain mad1, hits give low values 1.02 | locus YGL167C, strain pmr1, hits give low values 1 | locus YGL173C, strain kem1, hits give low values 1.01 | locus YGL227W, strain vid30, hits give low values 1 | locus YGL240W, strain doc1, hits give low values 0.975 | locus YGL248W, strain PDE1, hits give low values 0.984 | locus YGL253W, strain hxk2, hits give low values 1.01 | locus YGR078C, strain PAC10, hits give low values 0.986 | locus YGR135W, strain pre9, hits give low values 0.968 | locus YGR229C, strain SMI1, hits give low values 0.989 | locus YGR252W, strain gcn5, hits give low values 0.976 | locus YHR013C, strain ard1, hits give low values 0.979 | locus YHR027C, strain rpn1, hits give low values 1.01 | locus YHR030C, strain SLT2, hits give low values 0.995 and 0.999 | locus YHR079C, strain IRE1 (second series), hits give low values 1.01 | locus YHR079C, strain IRE1, hits give low values 0.985 | locus YHR094C, strain hxt1, hits give low values 0.996 | locus YHR129C, strain ARP1, hits give low values 1 | locus YHR142W, strain chs7, hits give low values 1.02 | locus YHR200W, strain rpn10, hits give low values 0.999 | locus YIL066C, strain RNR3, hits give low values 0.987 | locus YIL073C, strain SPO22, hits give low values 1.04 | locus YIL125W, strain kgd1, hits give low values 1.01 | locus YIR030C, strain dcg1, hits give low values 0.997 | locus YJL092W, strain hpr5, hits give low values 1.01 | locus YJL095W, strain BCK1 (second series), hits give low values 1.01 | locus YJL095W, strain BCK1, hits give low values 0.975 and 0.986 | locus YJL115W, strain asf1, hits give low values 1.01 | locus YJL129C, strain trk1, hits give low values 1.01 | locus YJL134W, strain LCB3, hits give low values 1 | locus YJL154C, strain vps35, hits give low values 1.02 | locus YJL164C, strain tpk1, hits give low values 0.996 | locus YJL166W, strain qcr8, hits give low values 0.987 | locus YJL168C, strain set2, hits give low values 1.01 | locus YJL187C, strain SWE1 (second series), hits give low values 0.994
